# Results as given in PubChem BioAssay AID1259416 (Broad Institute, 2018).
# Out of some 69,000 compounds screened, about 2,600 (3.8%) were called active. This is one part of a sample in which actives are shown more often than they occur. A number with no mark means an inactive call. Rule as the data show it: active = activity change below about -70% (passing the limit was not always enough); inconclusive = no clear call, values can overlap the other calls.
# Assay: inhibitors of Toxoplasma growth in IFN-γ-primed hosts – cell-based, primary screen (AID 1259416);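 also: host cells are HeLa cells infected with Toxoplasma gondii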
# Details: Toxoplasma gondii growth in IFN-gamma-treated host cells; stronger effect = lower value; concentration not given here
row,SMILES,"activity change, negative = inhibition"
1,COC1C2CCC1N(C(=O)COc1ccccc1C)CCO2 (stereo not given),-5.26%
2,CC(C)(C)CC(=O)OCC(=O)[C@@]1(O)CCC2C3CCC4=CC(=O)C=C[C@]4(C)C3[C@@H](O)C[C@@]21C (stereo not given in full),6.39%
3,C=CCN(Cc1ccc(C)s1)C(=O)c1ccc(-c2nnn(C)n2)cc1,-2.73%
4,O=C(NCc1cccnc1)c1ccc(N2CCC(NC3C4CC5CC(C4)CC3C5)CC2)cc1 (stereo not given),5.88%
5,Cc1ccc(Nc2nc(C(=O)Nc3ccc(Cl)cc3F)nc3ccccc23)cc1,4.67%
6,COc1ccc(-c2[nH]ncc2CNC(=O)Cc2cccnc2)cc1,-20.6%
7,O=C(c1ccc(F)cc1)N1CCc2c([nH]c3ccccc23)C1c1ccccc1 (stereo not given),63%
8,Cc1cc(C)c2c(n1)sc1c(=O)n(C)cnc12,-4.83%
9,COCc1ncn2c1CN(C(=O)c1cnc(C)cn1)CCC2,16.2%
10,CC(=O)c1cnc2ccc(-c3cc(Cl)c(O)c(Cl)c3)nc2c1NC1CCC(CN(C)C)CC1 (stereo not given),-75.6% (active)
11,O=C(NC1CC1)C1CN(Cc2cnc(NCc3ccccc3)nc2)CCN1 (stereo not given),-0.724%
12,O=C1CCc2cc(S(=O)(=O)Nc3cccc(Cl)c3)cc3c2N1CC3,-27.2%
13,CNC1(c2nnnn2CCOC(=O)Nc2ccc(Cl)cc2)CCCC1,93.6%
14,Cn1nnc(-c2ccc(C(=O)NC(CN3CCCCC3)c3ccccc3)cc2)n1 (stereo not given),-0.396%
15,CN(CCCC1CCCO1)Cc1ncc[nH]1 (stereo not given),-1.64%
16,C[C@@H]1CCCCO[C@@H](CN(C)S(=O)(=O)c2ccccc2)[C@H](C)CN([C@H](C)CO)C(=O)c2cc(NC(=O)Nc3ccc4c(c3)OCO4)ccc2O1,-79.4% (active)
17,Cc1cccc(CNC(=O)c2nc(Nc3cccc(C)c3)c3ccccc3n2)c1,-89.5% (active)
18,O=C(NCc1cccnc1)C1=NOC2(CCCN(C(=O)Cc3ccc(F)cc3)C2)C1 (stereo not given),53.7%
19,C[C@@H]1CN([C@H](C)CO)C(=O)c2cc(NC(=O)Cc3ccccc3)ccc2O[C@@H](C)CCCCO[C@@H]1CN(C)Cc1ccncc1,31.6%
20,O=C(Nc1ccccc1Oc1ccc(F)cc1)C1CC(=O)N(Cc2cccnc2)C1 (stereo not given),18.8%
21,CCc1nnc(CN(CC)C(=O)c2cccc(-c3ccc(C)o3)c2)o1,0.889%
22,CC(C)c1noc(C2CCCN(C(=O)c3cccc4ccnn34)C2)n1 (stereo not given),88%
23,C[C@@H](O)C#Cc1ccc([C@H]2[C@@H](CO)N3CCCCN(CC4CC4)C[C@@H]23)cc1,-5.07%

row,SMILES,"activity change, negative = inhibition"
1,CCCC1CCC(c2ccc(-c3ccc(CC)cn3)cc2F)CC1 (stereo not given),-76% (active)
2,COc1cccc(NC2COC3(CCN(S(=O)(=O)c4cccc(F)c4)CC3)C2)c1 (stereo not given),-1.19%
3,CCc1ccccc1NC(=O)c1nnn(Cc2nc(-c3ccccc3C)oc2C)c1C,-107% (active)
4,Cc1ccsc1CNc1cccc(C(=O)N(C)Cc2snnc2C)c1,-4.49%
5,COCCN(Cc1cccs1)C(=O)c1ccncc1Cl,3.28%
6,Cc1nc(N)nc(C)c1CC(=O)N1CCC2(CCOCC2)CC1,-82.2% (active)
7,CCc1ccccc1NC(=O)Cn1ncc2c(N(CC)CC)ncnc21,-34.2%
8,CC(C)Cc1cc(C(=O)N2CCCC3(CN(C)C(=O)O3)C2)on1 (stereo not given),3.84%
9,O=C(COC(=O)c1ccc(Cl)nc1)NCc1ccc2c(c1)OCO2,8.52%
10,O=C(c1ccoc1)N1CCCn2c(nc(CN3CCCC3)cc2=O)C1,-0.164%
11,O=C(C1CC=CC1)N1CCC2(CCN(Cc3cccc(F)c3)CC2)C1,-9.86%
12,COCC(=O)N1CCC2(CC1)C(=O)N(c1cncnc1)c1ccccc12,-5.94%
13,COc1cc(CCC(C)NC(=O)c2ccc(C)cc2)ccc1OC(=O)c1ccc(C)cc1 (stereo not given),-12.5%
14,CC(C)CN1C(=O)N(C2Cc3ccccc3C2)C(=O)C12CCN(Cc1nc3ccccc3n1C)CC2,-8.38%
15,Cn1cc(-c2ccncc2)c(-c2ccc(OCc3ccc4ccccc4n3)cc2)n1,-77.6% (active)
16,CSc1nn2c(C)cc(C)nc2c1C#N,44.4%
17,c1ccc(N2CCC3(COCCN(c4ncccn4)C3)C2)nc1 (stereo not given),-3.03%
18,O=S(=O)(c1ccc(Cl)c(Cl)c1)N1CCc2c([nH]c3ccccc23)C1C(F)(F)F (stereo not given),-82.6% (active)
19,CC(C(=O)NC1CC1)N1CCc2[nH]nc(-c3ccc(-c4ccccc4)cc3)c2C1 (stereo not given),13.6%
20,CCCN1CCn2cc(C(=O)N3CCN(c4cccc(OC)c4)CC3)nc2C1,15%
21,CCS(=O)(=O)N1CCC2(CC1)CN(S(=O)(=O)c1ccc(C)cc1)[C@H](CO)c1[nH]c3cc(OC)ccc3c12,268%
22,Cc1cccc(C(=O)N2CCC3(CC2)CC(CC(=O)NCC2CC2)c2ccccc2O3)n1 (stereo not given),0.492%
